Laboratory results as given in ChEMBL document CHEMBL3988442, “University of Dundee, Small-Polar-MMV Screening Library” (2021).
For some assays here: Entries with a potency or affinity are not part of this list.

Experiments:
Design in all cases: scale not given: direction of the effect not stated beside the values
[1] = molecular target: Protein translocase subunit SecA (Escherichia coli (strain K12)) (UniProt P10408); test: Assay to Identify E. coli SecA ATPase Inhibitors; assay type: functional; conditions: 30 µM
Chain of Protein translocase subunit SecA (Escherichia coli (strain K12)) (P10408 whole entry): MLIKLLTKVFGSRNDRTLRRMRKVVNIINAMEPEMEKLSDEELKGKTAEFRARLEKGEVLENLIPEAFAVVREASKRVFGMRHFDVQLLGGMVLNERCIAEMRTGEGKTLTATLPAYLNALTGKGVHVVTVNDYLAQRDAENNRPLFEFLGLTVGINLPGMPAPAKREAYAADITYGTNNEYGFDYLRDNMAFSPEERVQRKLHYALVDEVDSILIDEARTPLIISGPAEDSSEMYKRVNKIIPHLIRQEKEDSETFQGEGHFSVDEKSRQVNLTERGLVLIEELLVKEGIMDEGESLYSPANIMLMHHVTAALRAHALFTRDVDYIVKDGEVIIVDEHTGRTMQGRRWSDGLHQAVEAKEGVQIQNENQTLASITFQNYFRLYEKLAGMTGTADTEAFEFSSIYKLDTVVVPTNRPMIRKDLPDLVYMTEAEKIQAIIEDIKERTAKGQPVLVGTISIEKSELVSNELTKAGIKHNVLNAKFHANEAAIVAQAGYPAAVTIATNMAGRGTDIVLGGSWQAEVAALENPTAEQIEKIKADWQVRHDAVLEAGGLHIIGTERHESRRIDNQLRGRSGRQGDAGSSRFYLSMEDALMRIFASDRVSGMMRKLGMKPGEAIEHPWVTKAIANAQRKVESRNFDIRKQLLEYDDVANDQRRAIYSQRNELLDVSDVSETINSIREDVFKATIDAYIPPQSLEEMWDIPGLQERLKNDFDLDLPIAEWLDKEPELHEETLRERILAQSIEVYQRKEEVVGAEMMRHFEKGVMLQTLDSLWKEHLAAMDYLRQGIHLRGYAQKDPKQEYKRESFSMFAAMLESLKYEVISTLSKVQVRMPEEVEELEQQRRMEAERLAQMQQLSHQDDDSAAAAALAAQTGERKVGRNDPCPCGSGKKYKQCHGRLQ

[2] = molecular target: T1, Ubiquitin-activating enzyme e1, putative (Leishmania donovani (strain BPK282A1)) (UniProt E9BSI1); test: Leishmania donovani Ubiquitin Activating Enzyme (LdE1); assay type: functional; conditions: 30 µM
T1 sequence (whole entry): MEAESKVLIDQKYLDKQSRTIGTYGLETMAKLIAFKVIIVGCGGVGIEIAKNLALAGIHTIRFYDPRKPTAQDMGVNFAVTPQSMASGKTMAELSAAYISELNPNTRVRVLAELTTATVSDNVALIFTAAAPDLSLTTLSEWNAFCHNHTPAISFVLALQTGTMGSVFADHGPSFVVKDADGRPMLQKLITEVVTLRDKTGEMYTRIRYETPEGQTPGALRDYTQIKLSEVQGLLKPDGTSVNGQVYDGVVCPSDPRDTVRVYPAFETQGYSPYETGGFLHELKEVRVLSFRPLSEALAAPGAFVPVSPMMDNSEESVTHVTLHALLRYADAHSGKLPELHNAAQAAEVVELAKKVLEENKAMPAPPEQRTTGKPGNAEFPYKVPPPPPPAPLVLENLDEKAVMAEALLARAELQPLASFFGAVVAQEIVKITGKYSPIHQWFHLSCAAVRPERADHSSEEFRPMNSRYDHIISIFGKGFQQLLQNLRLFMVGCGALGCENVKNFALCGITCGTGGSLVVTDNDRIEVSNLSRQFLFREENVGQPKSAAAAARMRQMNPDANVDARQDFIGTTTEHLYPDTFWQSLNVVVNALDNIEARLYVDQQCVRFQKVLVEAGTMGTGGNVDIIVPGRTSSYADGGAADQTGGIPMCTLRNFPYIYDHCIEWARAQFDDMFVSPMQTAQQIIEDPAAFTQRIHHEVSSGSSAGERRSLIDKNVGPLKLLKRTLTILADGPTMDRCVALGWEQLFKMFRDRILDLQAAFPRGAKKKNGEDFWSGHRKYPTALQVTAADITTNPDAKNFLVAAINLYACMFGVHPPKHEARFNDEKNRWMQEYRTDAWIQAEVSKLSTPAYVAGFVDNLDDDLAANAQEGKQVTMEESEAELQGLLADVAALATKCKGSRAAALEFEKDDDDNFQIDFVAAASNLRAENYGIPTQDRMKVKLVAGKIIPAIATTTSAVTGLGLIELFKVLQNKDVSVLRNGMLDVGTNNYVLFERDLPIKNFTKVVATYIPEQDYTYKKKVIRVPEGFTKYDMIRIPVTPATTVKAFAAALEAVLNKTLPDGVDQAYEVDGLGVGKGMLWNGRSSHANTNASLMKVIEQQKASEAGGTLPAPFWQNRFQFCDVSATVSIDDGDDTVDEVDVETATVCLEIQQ

[3] = molecular target: Sialic acid-binding Ig-like lectin 9 (Homo sapiens) (UniProt Q9Y336); test: Hs-Siglec9 ALPHAscreen SOP 20170721; conditions: 10 µM
Chain of Sialic acid-binding Ig-like lectin 9 (Homo sapiens) (Q9Y336 whole entry): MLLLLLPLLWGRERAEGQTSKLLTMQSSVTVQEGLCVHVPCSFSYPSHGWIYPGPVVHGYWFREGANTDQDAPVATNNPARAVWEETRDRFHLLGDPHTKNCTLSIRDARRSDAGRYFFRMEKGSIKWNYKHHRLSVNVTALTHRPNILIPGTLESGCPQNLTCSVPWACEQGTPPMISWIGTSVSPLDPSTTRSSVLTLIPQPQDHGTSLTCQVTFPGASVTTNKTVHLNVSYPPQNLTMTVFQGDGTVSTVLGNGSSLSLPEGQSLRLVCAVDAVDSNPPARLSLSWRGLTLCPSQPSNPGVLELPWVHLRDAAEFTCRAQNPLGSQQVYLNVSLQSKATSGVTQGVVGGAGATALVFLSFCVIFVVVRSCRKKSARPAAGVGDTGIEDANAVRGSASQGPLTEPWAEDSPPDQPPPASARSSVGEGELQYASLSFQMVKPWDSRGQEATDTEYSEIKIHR

Trypanosoma cruzi = test: Trypanosoma cruzi phosphomannomutase and mannose-1-phosphate guanylyltransferase assay; assay type: functional; conditions: 10 µM
[4] = molecular target: T2, Arginase-2, mitochondrial (Homo sapiens) (UniProt P78540); test: in vitro enzyme assay to detect the production of urea directly proportional to the activity of Arginase II; assay type: functional; conditions: 33.3 µM; further: in the data most compounds retested in dose-response had high values
T2 sequence (whole entry): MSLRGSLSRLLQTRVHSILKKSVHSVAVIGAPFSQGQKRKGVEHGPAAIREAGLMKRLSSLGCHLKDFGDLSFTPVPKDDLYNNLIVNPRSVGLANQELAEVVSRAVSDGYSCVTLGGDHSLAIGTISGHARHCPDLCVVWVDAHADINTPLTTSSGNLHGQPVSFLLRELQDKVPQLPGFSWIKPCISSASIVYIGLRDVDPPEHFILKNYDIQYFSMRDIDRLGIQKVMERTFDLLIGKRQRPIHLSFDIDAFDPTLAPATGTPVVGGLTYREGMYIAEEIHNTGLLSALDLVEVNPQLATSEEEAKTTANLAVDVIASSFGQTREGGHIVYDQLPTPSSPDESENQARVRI

[5] = molecular target: T3, Proteasome subunit beta (Trypanosoma cruzi) (UniProt O96673); test: Trypanosoma cruzi proteasome chymotrypsin-like activity (TcProtChymo) assay.; further: in the data most compounds retested in dose-response had high values; assay type: functional; conditions: 9.37 µM
T3 sequence (whole entry): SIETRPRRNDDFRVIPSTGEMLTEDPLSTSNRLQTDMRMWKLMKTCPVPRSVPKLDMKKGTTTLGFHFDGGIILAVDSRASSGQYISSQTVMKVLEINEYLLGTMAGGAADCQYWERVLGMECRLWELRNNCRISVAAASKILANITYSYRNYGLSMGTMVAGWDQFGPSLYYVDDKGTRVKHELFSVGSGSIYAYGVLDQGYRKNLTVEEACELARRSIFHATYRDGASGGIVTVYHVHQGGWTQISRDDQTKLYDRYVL

Homo sapiens = species on record: Homo sapiens; test: To identify inhibition of the IFN signalling (Jak-Stat) pathway via expression of an eGFP reporter gene under the control of an IFN-stimulated response element (ISRE) containing MxA promoter.; assay type: functional; conditions: 30 µM
[6] = molecular target: T4, Tyrosyl-tRNA synthetase, putative (Trypanosoma cruzi (strain CL Brener)) (UniProt Q4DSP6); test: Trypanosoma cruzi tyrosyl tRNA synthetase (TcYRS) _High Tyrosine SOP; assay type: functional; conditions: 30 µM; further: in the data most compounds retested in dose-response had high values
T4 sequence (whole entry): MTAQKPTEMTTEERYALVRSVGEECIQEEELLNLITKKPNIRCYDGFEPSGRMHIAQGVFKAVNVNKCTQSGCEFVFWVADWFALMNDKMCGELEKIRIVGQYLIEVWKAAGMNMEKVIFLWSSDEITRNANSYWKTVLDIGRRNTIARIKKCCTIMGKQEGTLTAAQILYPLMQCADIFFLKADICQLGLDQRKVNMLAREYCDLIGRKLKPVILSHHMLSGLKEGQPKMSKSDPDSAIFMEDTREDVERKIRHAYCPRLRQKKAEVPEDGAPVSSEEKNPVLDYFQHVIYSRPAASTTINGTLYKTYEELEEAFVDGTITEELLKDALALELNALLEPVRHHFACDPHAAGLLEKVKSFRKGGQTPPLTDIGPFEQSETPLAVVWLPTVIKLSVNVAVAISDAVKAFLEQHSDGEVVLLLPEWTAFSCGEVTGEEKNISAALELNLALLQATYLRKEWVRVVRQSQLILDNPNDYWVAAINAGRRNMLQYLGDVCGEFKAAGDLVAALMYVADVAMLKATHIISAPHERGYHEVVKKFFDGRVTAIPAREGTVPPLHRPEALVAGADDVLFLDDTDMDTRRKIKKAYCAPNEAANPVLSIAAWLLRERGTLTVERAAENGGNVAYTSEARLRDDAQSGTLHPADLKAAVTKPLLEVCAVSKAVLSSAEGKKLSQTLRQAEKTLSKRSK

[7] = molecular target: T4, Tyrosyl-tRNA synthetase, putative (Trypanosoma cruzi (strain CL Brener)); test: Trypanosoma cruzi tyrosyl tRNA synthetase (TcYRS) SOP; assay type: functional; conditions: 30 µM
[8] = molecular target: Chromo domain-containing protein 1 (Saccharomyces cerevisiae (strain ATCC 204508 / S288c) (Baker's yeast)) (UniProt P32657); test: ScCHD-1 Enzyme Inhibition Assay; assay type: functional; conditions: 30 µM; further: in the data most compounds retested in dose-response had high values
Chain of Chromo domain-containing protein 1 (Saccharomyces cerevisiae (strain ATCC 204508 / S288c) (Baker's yeast)) (P32657 whole entry, the tested form may be a part): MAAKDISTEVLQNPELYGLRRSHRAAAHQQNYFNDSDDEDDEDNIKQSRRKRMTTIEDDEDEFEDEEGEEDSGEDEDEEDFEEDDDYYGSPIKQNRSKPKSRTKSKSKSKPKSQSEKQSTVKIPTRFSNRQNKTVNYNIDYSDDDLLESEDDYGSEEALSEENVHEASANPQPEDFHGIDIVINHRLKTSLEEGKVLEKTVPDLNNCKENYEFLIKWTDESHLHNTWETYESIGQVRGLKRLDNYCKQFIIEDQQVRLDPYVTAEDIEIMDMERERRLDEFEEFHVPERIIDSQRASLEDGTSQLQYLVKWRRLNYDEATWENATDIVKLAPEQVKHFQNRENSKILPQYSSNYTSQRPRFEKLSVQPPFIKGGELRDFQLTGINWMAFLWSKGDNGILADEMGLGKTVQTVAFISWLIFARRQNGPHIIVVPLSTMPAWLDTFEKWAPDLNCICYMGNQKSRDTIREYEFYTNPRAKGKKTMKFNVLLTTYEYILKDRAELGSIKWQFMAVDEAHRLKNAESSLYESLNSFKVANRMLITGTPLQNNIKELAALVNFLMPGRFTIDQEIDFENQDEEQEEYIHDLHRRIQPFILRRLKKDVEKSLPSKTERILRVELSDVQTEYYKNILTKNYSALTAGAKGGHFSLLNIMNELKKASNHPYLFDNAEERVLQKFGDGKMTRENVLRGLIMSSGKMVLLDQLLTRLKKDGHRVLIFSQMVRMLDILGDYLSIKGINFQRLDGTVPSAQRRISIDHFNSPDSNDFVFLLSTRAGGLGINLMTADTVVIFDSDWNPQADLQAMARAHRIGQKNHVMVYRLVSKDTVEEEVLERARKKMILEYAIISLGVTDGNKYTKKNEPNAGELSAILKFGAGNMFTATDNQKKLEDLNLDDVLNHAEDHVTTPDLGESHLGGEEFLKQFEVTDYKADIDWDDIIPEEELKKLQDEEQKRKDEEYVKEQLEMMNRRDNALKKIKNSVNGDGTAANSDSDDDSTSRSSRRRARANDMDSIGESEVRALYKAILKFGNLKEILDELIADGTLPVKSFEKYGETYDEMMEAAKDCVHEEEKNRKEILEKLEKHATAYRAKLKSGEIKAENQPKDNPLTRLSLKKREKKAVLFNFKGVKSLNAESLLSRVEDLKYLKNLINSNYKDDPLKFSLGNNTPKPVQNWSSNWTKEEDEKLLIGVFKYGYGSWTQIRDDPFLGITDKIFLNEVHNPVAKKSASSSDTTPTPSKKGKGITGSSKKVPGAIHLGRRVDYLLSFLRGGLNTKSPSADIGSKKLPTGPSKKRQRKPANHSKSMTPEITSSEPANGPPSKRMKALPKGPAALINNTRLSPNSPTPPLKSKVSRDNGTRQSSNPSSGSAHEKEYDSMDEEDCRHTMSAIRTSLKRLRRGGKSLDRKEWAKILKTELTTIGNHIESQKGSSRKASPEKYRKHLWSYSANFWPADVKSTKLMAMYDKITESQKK

Row | SMILES | Percent Effect [1] [%] | Percent Effect [2] [%] | Percent Effect [3] [%] | Percent Effect (Trypanosoma cruzi) [%] | Percent Effect [4] [%] | Percent Effect [5] [%] | Percent Effect (Homo sapiens) [%] | Percent Effect [6] [%] | Percent Effect [7] [%] | Percent Effect [8] [%]
1 | Cc1cnn(C2CCCN(C(=O)c3sccc3C#N)C2)c1 (stereo not given) | -7.04 | 0 | -9.94 | -1.78 | -2.05 | -3.33 | 30.2 | 0.478 | 1.21 | -3.26
2 | O=C(c1ccccn1)N1Cc2nccn2CC(CN2CCOCC2)C1 (stereo not given) | -4.41 | 9.09 | -2.41 | -2.63 | 5.67 | 8.56 | 4.82 | 12.1 | 15.4 | 1.74
3 | CCNc1cc2c(nn1)CCN(C(=O)c1cc3nc(C)ccc3o1)C2 | -8.41 | 13.3 | 11.1 | 9.04 | -0.887 | 20.4 | 6.54 | 5.79 | 15.4 | -6.95
4 | COc1cc(C)nc(N2CCN(C(=O)COCC(F)(F)F)CC2)n1 | -3.6 | 7.69 | -1.63 | -1.22 | 1.64 | 3.16 | 22.4 | 4.31 | 8.43 | -3.52
5 | CCc1ncnc2c1CCN(Cc1ccc(OC)cc1)CC2 | -4.58 | -6.49 | -0.0854 | 2.82 | -2.02 | -3.79 | -6.35 | 1.58 | -12.8 | 0.0386
6 | Cc1nc(C(=O)N2CCC(Cc3cnc4[nH]ccc4c3)C2)co1 (stereo not given) | -3.17 | 6.67 | -5.86 | -1.97 | -4.87 | 10.5 | 26.2 | -2.12 | -2.5 | -18.2
7 | Fc1cccnc1CN1CCCCC1c1ccn2ccnc2n1 (stereo not given) | -5.06 | 22.7 | -2.65 | 1.77 | -1.33 | 11.8 | 14 | 8.47 | 22.5 | -27.9
8 | O=C(N1CCCC1)N1CCC2(CCCN(CCOc3ccccc3)C2)C1 (stereo not given) | -5.49 | 16.9 | -3.35 | -2.63 | -1.37 | 12.3 | 15.5 | 1.93 | 2.5 | -13.4
9 | O=C(NCCc1cccnc1)N1CCCC1c1ccsc1 (stereo not given) | -6.89 | 17.9 | -11.1 | 5.73 | 3.69 | 6.74 | 13.9 | 5.26 | 22.9 | -9.16
10 | O=C(NCC1CCOC1)Nc1ccc(OCC(F)(F)F)nc1 (stereo not given) | 0.633 | 7.69 | 2.59 | -1.97 | 8.2 | 7.76 | 17.4 | 2.39 | 8.43 | -2.87
11 | Cc1cccc(CN2CCc3nnc(CO)n3CC2)n1 | -0.433 | 19.5 | -0.362 | 0 | 1.37 | 13 | 16.8 | 9.66 | 15 | -7.15
12 | Cc1ccc(SCC2CNc3nc4ccccc4c(=O)n32)c(C)c1 (stereo not given) | 0.606 | 22.1 | 23.4 | 0.375 | 5.94 | 12.4 | 29.8 | 6.76 | -2.5 | -2.7
13 | O=C(O)c1cc(S(=O)(=O)N2CCOc3ccccc32)ccc1F | -6.51 | 10.3 | -10.2 | 5.54 | -0.82 | 10.8 | -4.8 | -0.478 | 18.1 | -3.79
14 | Cc1ccc(C(=O)N2C[C@H]3CCC[C@@]3(COCc3cccnc3)C2)s1 | -4.31 | 6.49 | -5.03 | -4.38 | 1.22 | 15.4 | 3.36 | 5.79 | 5.13 | 5.28
15 | CN1CC(c2ccccc2)CC12CCN(C(=O)c1cncc(Cl)c1)CC2 (stereo not given) | -4.25 | 5.41 | 3.4 | -0.679 | 0.35 | 12.3 | 12.2 | 7.98 | 14.6 | -5.7
16 | Cc1cc(NC(=O)CCN(CC2CCOC2)C2CC2)no1 (stereo not given) | -3.2 | 21.3 | -0.377 | 1.21 | -2.22 | 10.3 | 8.07 | 3.68 | 15.4 | -13.2
17 | Cc1nn(C)c(N(C)C)c1CNCCNS(C)(=O)=O | -1.65 | 10.3 | -0.784 | 5.54 | 5.74 | 9.3 | -6.32 | 7.18 | 20.5 | -2.87
18 | CN(C)c1ccccc1C(=O)N1C[C@@H](CN2CCCCC2)[C@@H](CO)C1 | -7.49 | 2.7 | 6.19 | 7.27 | -5.25 | 16.6 | -22.6 | 3.72 | 12.2 | -3.83
19 | CO[C@@H]1CCN(C(=O)c2ccccn2)[C@H]1Cc1ccccc1 | -0.453 | 19.5 | 2.27 | 1.5 | -0.457 | 6.95 | 8.74 | 8.7 | 10 | -6.55
20 | Cc1csc(N2CCCN(C(=O)c3c(C)oc(C)c3C)CC2)n1 | -7.12 | 18.7 | 3.18 | 4.22 | -1.77 | 20.1 | 8.84 | 7.89 | 17.9 | -8.96
21 | CNC(=O)c1ccc(C2CN(C(=O)COC)CCO2)nc1 (stereo not given) | 0.488 | 9.33 | 3.63 | -4.14 | 3.54 | 7.39 | 0.241 | 2.12 | 7.5 | -21.4
22 | CCN(C)Cc1cnc(S(=O)(=O)CC)n1CCOC | -9.54 | 0 | -2.25 | -3.4 | 2.45 | -0.856 | 0.566 | 1.6 | 4.88 | 2.11
23 | O=C(NCC1CC1)C1=NOC2(CCN(S(=O)(=O)c3cccs3)C2)C1 (stereo not given) | -2.62 | -3.9 | 6.57 | -1.85 | -3.64 | 3.79 | -1.32 | -0.526 | -2.56 | 0.639
